Laboratory results: PubChem BioAssay AID743397 (Broad Institute, 2014)
Hit rate of the full screen: of about 340,000 compounds, about 330 (0.097%) were called active. Many of the other results were omitted from the sample, so actives are more common in it than they were. Values without a mark were called inactive.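 How the source made its calls: active means mean replicate inhibition of at least 30% and at least 1% of replicates passing that level; inconclusive means only one of the two criteria is met; inactive means neither criterion is met.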

The compounds below were run on Voltage-dependent L-type calcium channel subunit alpha-1D (CaV1.3) ICDI/IQ interaction (assay: Disruptors of the CACNA1D IQ motif to Ca2+-dependent inactivation inhibitor domain association, primary screening, Förster resonance energy transfer in intact living cells, one concentration (AID 743397;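 further: 0% = median of the neutral control wells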)). Conditions: HEK cells, CFP/YFP FRET ICDI-IQ, plate reader, 10 min; at 12.3 µM; hits give high values; percent FRET-ratio fall versus neutral wells.

Row | Compound | inhibition
1 | Nc1ncnc2c1ncn2[C@@H]1O[C@H](C(=O)N[C@@H](CCc2ccccc2)C(=O)NCC(=O)N2CCOCC2)[C@@H](O)[C@H]1O | -4.61%
2 | Cc1cccc(N2CCN(C(=O)C3CCN(S(=O)(=O)c4cnc[nH]4)CC3)CC2)c1C | -5.87%
3 | C[C@H](O)[C@@H]1C(=O)N2CCc3c([nH]c4c(-c5ccc6c(c5)OCO6)cccc34)[C@@H]2C[C@@H]1N(C)C(=O)c1ccco1 | -4.05%
4 | CN(C)CCOc1ccc(Cl)cc1C(C)(C)C | 3.19%
5 | O=[N+]([O-])c1cccc(Nc2c3ccccc3nc3ccccc23)c1 | 87.1% (active)
6 | CN(C)C(=O)N1CCN(C(=O)[C@@H](Cc2ccccc2)NC(=O)[C@H]2O[C@@H](n3ccc(N)nc3=O)[C@H](O)[C@@H]2O)CC1 | -3.39%
7 | COC(=O)[C@]12C[C@H](CC(=O)NCCCCc3ccccc3)C(=O)N(Cc3ccc4c(c3)OCO4)C1=C[C@H](C(C)(C)C)O[C@@H]2C | -10.1%
8 | Fc1ccc(-c2ccc(NCCN3CCOCC3)nn2)cc1 | -2.08%
9 | Cc1nc2ccccc2c2oc(C(=O)NCCCN3CCC(C)CC3)cc12 | 61.5% (active)
10 | O=C1[C@@H](c2ccccc2)[C@@H](c2ccccc2)N1c1ccccc1 | -7.31%
11 | COC(=O)[C@]12C[C@H](CC(=O)NCCc3ccccc3OC)C(=O)N(Cc3ccccc3)C1=C[C@H](C(C)C)O[C@@H]2C1CC1 | -8.67%
12 | Cc1ccc(NS(=O)(=O)c2cc3c(cc2Br)NC(=O)CO3)cc1C | -4.61%
13 | Cc1ccc2nc(-c3ccc(CN4CCC(n5cc(-c6ccccc6)[nH]c5=O)CC4)cc3)c(-c3ccccc3)nc2c1 | -15.6%
14 | COc1cccc(CNC(=O)[C@H]2CCCN2C(=O)[C@H]2CCCN2C(=O)c2cc(F)cc(F)c2)c1 | -7.03%
15 | COC(=O)C1=C(C)N(Cc2cccc(C(F)(F)F)c2)C(=NCc2ccccc2)NC1c1ccc(Cl)cc1 (centres undefined) | -3.3%
16 | Cc1ccc(N)cc1CN1CCN(c2ncc(Cc3ccccc3)cn2)CC1 | -2.7%
17 | O=C(NCc1ccccc1)[C@@H]1CCCN1C(=O)[C@H]1CCCN1C(=O)c1cccc(Cl)c1 | -3.24%
18 | COCc1[nH]nc2c1C(c1ccccc1)N(c1ccccc1)C2=O (centres undefined) | -4.04%
19 | CC(=O)C1=C(C)N(Cc2ccccc2)C(=S)NC1c1cccc(Br)c1 (centres undefined) | -5.09%
20 | CCOC(=O)CNC(=O)N(C)[C@H]1C[C@H]2c3[nH]c4c(-c5ccc6c(c5)OCO6)cccc4c3CCN2C(=O)[C@H]1[C@H](C)O | -2.88%
21 | Cc1noc(C)c1NC(=O)Nc1ccc2c(c1)C(=O)N([C@H](C)CO)C[C@H](C)[C@H](CN(C)Cc1ccncc1)OCCCC[C@@H](C)O2 | -5.78%
22 | CCCCCCCCCOC1OC(CO)C(O)C(O)C1NC(C)=O (centres undefined) | -5.79%
23 | COc1ccc(NC(=O)N(C)C[C@@H]2OCCCC[C@@H](C)Oc3ccc(NC(=O)NC4CCCCC4)cc3C(=O)N([C@H](C)CO)C[C@@H]2C)cc1 | -5.46%
24 | O=C(NN=Cc1ccco1)C(=O)Nc1ccc(Cl)c([N+](=O)[O-])c1 | -13%
25 | CC(C)(C)c1ccc(S(=O)(=O)NCC2CCN(C(=O)C(=O)c3cc4ccccc4o3)CC2)cc1 | -8.19%

Row | Compound | inhibition
26 | COC(=O)[C@]1(Cc2ccccc2)NC=C(C(=O)c2ccccc2)[C@@H]1c1cccc(OC)c1 | -4.9%
27 | Cc1ccccc1C(=O)N[C@H](C(=O)N1CCC[C@H]1C(=O)NCc1ccccc1)C(C)C | -3.3%
28 | COCCNC(=S)N(C)[C@H]1C[C@H]2c3[nH]c4ccccc4c3CCN2C[C@H]1[C@H](C)O | -5.06%
29 | NC(=O)c1ncn([C@@H]2O[C@H](C(=O)O)[C@@H](O)[C@H]2O)n1 | -4.52%
30 | C[C@H]1[C@H](c2ccccc2)Oc2cc(Br)ccc2S(=O)(=O)N1Cc1cccc(F)c1 | -4.74%
31 | CC1CCN(C(=O)c2ncn3c2C(=O)N[C@@H](C)C3)CC1 | -3.16%
32 | C#CCN([C@@H](C)C(=O)OCC)S(=O)(=O)c1ccc(Br)cc1F | -4.44%
33 | CC1CCCN(c2cccc3c2S(=O)(=O)N(Cc2ccc(F)cc2)[C@@H](C)[C@H](c2ccccc2)O3)C1 (some centres undefined) | -4.9%
34 | COC(=O)[C@]12C[C@H](CC(=O)NCc3cccc(C(F)(F)F)c3)C(=O)N(Cc3ccc4c(c3)OCO4)C1=C[C@H](COCc1ccccc1)O[C@@H]2C | -9.09%
35 | Cc1cc(OC(=O)NCCc2ccc(F)cc2)ccc1F | -6.4%
36 | CCS(=O)(=O)c1ccc(O)c(NC(=O)COc2ccc(Cl)cc2)c1 | -1.51%
37 | CC(=O)c1ccc(S(=O)(=O)NCC2CCN(C(=O)C(=O)c3cccs3)CC2)cc1 | -7.65%
38 | CCCCc1c(-c2ccc(Br)cc2)ncn1CCc1ccccc1OC | -9.97%
39 | COc1ccc(CCn2c(=N)c(C(=O)NCC3CCCO3)cc3c(=O)n4cccc(C)c4nc32)cc1OC (centres undefined) | -7.32%
40 | COc1ccccc1CCn1cnc(-c2ccccc2)c1C(C)C | -7.51%
41 | C=CCN=C1NC(c2cccc(C(F)(F)F)c2)C(C(=O)OC)=C(C)N1C (centres undefined) | -4.33%
42 | CCOC(=O)c1oc2c(CN3CCN(CCO)CC3)c(O)c(CC)cc2c(=O)c1-c1nc2ccccc2s1 | 37% (active)
43 | Cc1cc(Br)cn2c(Cc3ccccc3C(F)(F)F)c(-c3ccc(C#N)cc3)nc12 | -10%
44 | CCCN(CCC)CCNC(=O)c1cc2c(C)nc3ccccc3c2o1 | -3.91%
45 | COC(=O)C1=C(C)N(Cc2ccccc2C(F)(F)F)C(=NCc2ccc(OC)cc2)NC1c1cccc(C(F)(F)F)c1 (centres undefined) | -9.27%
46 | C=CC1=CCN(S(=O)(=O)C(C)(C)C)[C@@H]1CCO | -4.63%
47 | COC(=O)[C@]12C[C@H](CC(=O)NCCC(C)C)C(=O)N(CCc3ccc(OC)c(OC)c3)C1=C[C@H](C(C)(C)C)O[C@@H]2C | -8.8%
48 | Oc1cccc2cc(-c3ccncc3)cnc12 | -5%
49 | Cc1nc2c(OCc3ccc(Cl)cc3)cccn2c1N(C)Cc1cccs1 | -6.54%
50 | CC(C)[C@H]1COCCS(=O)(=O)N1Cc1ccccc1-c1cccc2c1sc1ccccc12 | -4.21%

Row | Compound | inhibition
51 | COC(=O)[C@@]12C[C@@H](CC(=O)NCCCCc3ccccc3)C(=O)N(CCc3ccc(OC)c(OC)c3)C1=CCC(C)(C)C2 | -8.1%
52 | CCCCC(=O)Nc1ccc(C(=O)Nc2cc(C(F)(F)F)ccc2Cl)cc1 | -17.6%
53 | COC(=O)[C@@]12C[C@@H](CC(=O)N3CCC(c4ccccc4)CC3)C(=O)N(Cc3ccccc3)C1=CCC(C)(C)C2 | -9.64%
54 | CNC(=S)NNC(=O)c1ccc(N(C)C)cc1 | -4.61%
55 | CCOc1ccc(C2C3=C(CCCC3=O)N(CC(=O)O)C3=C2C(=O)CCC3)cc1 | -13.8%
56 | COC(=O)[C@]12C[C@H](CC(=O)NCc3ccc(OC)c(OC)c3)C(=O)N(Cc3ccccc3)C1=C[C@H](C(C)C)O[C@@H]2C1CC1 | -11.2%
57 | CC(=NNC(N)=O)c1ccc(Cl)c(-n2cccc2)c1 | -7.9%
58 | O=S1(=O)c2c(cccc2N2CCCC2)O[C@H](COCc2ccccc2)CN1C1CC1 | -7.56%
59 | CCCCCCCCN1C(=O)[C@@H](CC(=O)NCc2ccccc2)C[C@@]2(C(=O)OC)C1=C[C@H](C(C)(C)C)O[C@@H]2C | -8.36%
60 | CC(=O)Nc1ccc(OC(=O)COc2ccc(Br)cc2)cc1 | -4.58%
61 | Cc1cc(NCCc2c[nH]c3ccccc23)ccc1Oc1cccnc1 | -8.52%
62 | COC(=O)C1=C(C)N(Cc2ccc(F)cc2)C(=S)NC1c1cccc(Cl)c1 (centres undefined) | -2.29%
63 | COc1ccc(-c2cc(NC=O)c3ncc(-c4cc(OC)c(OC)c(OC)c4)n3c2)c(OC)c1 | -3.57%
64 | CCCCCCCCN1C(=O)[C@@H](CC(=O)N2CCN(C(=O)OCC)CC2)C[C@@]2(C(=O)OC)C1=C[C@H](C1CCCC1)O[C@@H]2C | -9.25%
65 | COC(=O)Nc1nc2ccc(C(=O)C3CC3)cc2[nH]1 | -11.2%
66 | CCOC(=O)C1CSCCS(=O)(=O)N1Cc1ccc(Cl)cc1 (centres undefined) | -4.73%
67 | Cc1cc(NC(C)C)n2c(nc3ccccc32)c1C#N | -0.654%
68 | CC(C)[C@@H](C)/C=C/[C@@H](C)[C@H]1CC[C@@H]2[C@]1(C)CCC1[C@]23C=C[C@]2(C[C@@H](O)CC[C@]12C)N(c1ccc([N+](=O)[O-])cn1)O3 (some centres undefined) | -8.61%
69 | COc1ccccc1-c1ccc([C@@H]2C[C@H]3[C@H](CON3C)CN2S(=O)(=O)c2cc(Cl)cc(Cl)c2)cc1 | -4.02%
70 | CCOC(=O)[C@]12CCC=C1N(Cc1ccco1)C(=O)[C@H](CC(=O)NCc1cccc(C(F)(F)F)c1)C2 | -5.22%
71 | c1ccc2cc3c(NCCN4CCOCC4)ccnc3cc2c1 | 147% (active)
72 | COC(=O)N1Cc2ccnnc2CC1c1ccccc1Br (centres undefined) | -4.44%
73 | O=C(NS(=O)(=O)c1cccs1)[C@H]1O[C@@H](n2ccc(=O)[nH]c2=O)[C@H](O)[C@@H]1O | -3.64%
74 | COc1ccc(C2=CN(Cc3ccccc3)C(c3ccc(OC)cc3)CC2=O)cc1 (centres undefined) | -3.32%
